Active and inactive are the calls of the source.
What was measured:
[1] = binders of probe aFSTL3 on microarray, primary screen, stem cell growth factor project, biochemical, small-molecule microarray, fluorescence 635/667 (AID 1064); conditions: higher = more signal;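 further: measures binding of the biotinylated anti-FSTL3 antibody to printed compounds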
[2] = binders from COS7 lysate, DM2A8 probe, primary screen, torsin A project, cell lysate, small-molecule microarray, fluorescence 635/667 (AID 1065); conditions: higher = more signal, COS7 lysate expressing mutant human TOR1A
[3] = binders of probe aFGF2 on microarray, primary screen, stem cell growth factor project, biochemical, small-molecule microarray, fluorescence 635/667 (AID 1067); conditions: higher = more signal;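 further: measures binding of biotinylated aFGF2 protein to printed compounds on slides; z-score merges feature fluorescence and signal-to-noise across triplicate slides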
[4] = binders of probe aFGF10 on microarray, primary screen, stem cell growth factor project, biochemical, small-molecule microarray, fluorescence 635/667 (AID 1071); conditions: higher = more signal;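 further: score merges 667 nm spot intensity and signal to noise from triplicate slides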
[5] = biological target: Neurogenic locus notch homolog protein 2 (Homo sapiens) (UniProt Q04721); assay: Notch2 binders on small-molecule microarrays, primary screen, biochemical, small-molecule microarray, 635 nm fluorescence, stem cell growth factors (AID 1073); conditions: Notch2 binding, higher = more signal
[6] = biological target: Pro-neuregulin-1, membrane-bound isoform (Homo sapiens) (UniProt Q02297); assay: NRG1 binders on small-molecule microarrays, primary screen, psychiatric disease protein project, biochemical, small-molecule microarray, fluorescence 635/667 (AID 1075); conditions: NRG1 binding, 635 nm fluorescence, higher = more signal;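 further: score combines 667 nm spot fluorescence with signal to noise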
Pro-neuregulin-1, membrane-bound isoform (Homo sapiens), sequence (Q02297 whole entry, looked up, the tested form may be a part, canonical isoform): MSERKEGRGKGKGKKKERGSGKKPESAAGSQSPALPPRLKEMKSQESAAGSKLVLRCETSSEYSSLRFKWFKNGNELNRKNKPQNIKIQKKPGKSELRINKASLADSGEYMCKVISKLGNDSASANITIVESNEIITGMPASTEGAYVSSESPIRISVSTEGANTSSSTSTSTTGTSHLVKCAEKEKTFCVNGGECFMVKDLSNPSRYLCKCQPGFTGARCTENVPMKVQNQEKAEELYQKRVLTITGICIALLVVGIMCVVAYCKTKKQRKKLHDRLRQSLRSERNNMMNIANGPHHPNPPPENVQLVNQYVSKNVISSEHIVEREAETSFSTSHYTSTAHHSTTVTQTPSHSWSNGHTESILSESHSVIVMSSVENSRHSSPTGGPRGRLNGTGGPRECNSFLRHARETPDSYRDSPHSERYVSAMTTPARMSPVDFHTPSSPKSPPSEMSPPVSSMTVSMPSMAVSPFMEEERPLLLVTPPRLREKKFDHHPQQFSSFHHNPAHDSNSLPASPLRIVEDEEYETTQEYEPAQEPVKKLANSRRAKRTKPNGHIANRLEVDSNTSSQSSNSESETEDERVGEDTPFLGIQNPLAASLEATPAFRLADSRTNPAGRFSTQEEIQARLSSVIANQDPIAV

[7] = system: Neuregulin-1 EGF-like domain; assay: binders of neuregulin-1 EGF-like domain, primary screen, biochemical, small-molecule microarray, 635 nm fluorescence (AID 1081); conditions: small-molecule microarray binding, higher = more signal;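 further: binding of the protein to compounds printed on small-molecule microarray slides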
[8] = FRG1 promoter luciferase signal modulators, primary screen, FRG1 inhibition for FSHD, cell-based, C2C12 myotubes, firefly/Renilla luciferase, luminescence (AID 1084); conditions: higher = more signal, called active from +8 up or from −8 down
[9] = binders of probe aFST on microarray, primary screen, stem cell growth factor project, biochemical, small-molecule microarray, fluorescence 635/667 (AID 1086); conditions: higher = more signal;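 further: score merges 667 nm fluorescence with signal-to-noise of each printed compound spot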
[10] = binders of probe aHhip on microarray, primary screen, stem cell growth factor project, biochemical, small-molecule microarray, fluorescence 635/667 (AID 1087); conditions: higher = more signal;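 further: score merges spot fluorescence at 667nm with spot signal to noise ratio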
[11] = system: PRMT1 (protein arginine N-methyltransferase 1); assay: PRMT1 binders on small-molecule microarrays, primary screen, biochemical, small-molecule microarray, 635 nm fluorescence (AID 1088); conditions: small-molecule microarray binding, higher = more signal;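 further: binding of Prmt1 protein to compounds spotted on small-molecule microarray slides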
[12] = yeast growth modulation, basal conditions, primary screen, YJM789 clinical isolate, OD600, 24 h (AID 1089);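 further: growth of clinical yeast isolate S. cerevisiae YJM 789 seeded 1000 cells per well; test concentration not given here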; conditions: S. cerevisiae YJM789 growth, higher = more signal, called active from +8 up or from −8 down
[13] = fission yeast growth modulation, primary screen, strain 972, OD600, 24 h, no modulator (AID 1090);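 further: basal condition with compound alone and no growth modifier present; test concentration not given here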; conditions: S. pombe 972 growth, higher = more signal, called active from +8 up or from −8 down
[14] = S. cerevisiae growth modulation with rapamycin, primary screen, strain BY4716, OD600, 96 h (AID 1091); conditions: higher = more signal, called active from +8 up or from −8 down; further: test concentration not given here
[15] = biological target: Torsin-1A-interacting protein 2 (Homo sapiens) (UniProt Q8NFQ8); assay: LULL1 binders on small-molecule microarray, primary screen, cell lysate, human LULL1 lysate, 635/667 nm fluorescence (AID 1092); conditions: hLULL1 lysate binding, 635 nm fluorescence, higher = more signal;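 further: probe is lysate of COS7 cells overexpressing human LULL1; score merges per-feature 667 nm fluorescence with signal-to-noise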
Torsin-1A-interacting protein 2 (Homo sapiens), sequence (Q8NFQ8 whole entry, looked up): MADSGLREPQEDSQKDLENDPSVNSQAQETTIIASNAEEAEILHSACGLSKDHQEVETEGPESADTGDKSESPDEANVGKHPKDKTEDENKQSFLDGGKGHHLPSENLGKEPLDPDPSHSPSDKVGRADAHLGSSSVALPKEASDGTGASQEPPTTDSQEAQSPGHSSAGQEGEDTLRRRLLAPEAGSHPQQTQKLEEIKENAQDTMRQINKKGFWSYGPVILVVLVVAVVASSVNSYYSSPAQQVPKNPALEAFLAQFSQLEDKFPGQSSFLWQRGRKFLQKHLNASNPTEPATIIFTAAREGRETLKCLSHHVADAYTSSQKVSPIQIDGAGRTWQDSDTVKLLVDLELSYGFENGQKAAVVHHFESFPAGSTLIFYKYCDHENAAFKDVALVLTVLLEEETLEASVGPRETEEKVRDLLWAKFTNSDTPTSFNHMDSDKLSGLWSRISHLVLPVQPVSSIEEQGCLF

[16] = E. coli growth modulation, two-sided OD650, primary screen, E. coli filamentation project, strain DRC41, 24 h (AID 1093); conditions: OD650, 24 h, higher = more signal, called active from +8 up or from −8 down;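 further: MC1000 strain lacking acrAB efflux and sulA so SOS filamentation is blocked; test concentration not given here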
[17] = small-molecule microarray binders of probe aLefty2, primary screen, biochemical, biotinylated probe, 635/667 nm fluorescence (AID 1094); conditions: higher = more signal;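 further: score merges spot fluorescence near 667 nm with spot signal-to-noise ratio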
[18] = system: Noggin (protein binding on small-molecule microarray); assay: Noggin binders on small-molecule microarray, primary screen, biochemical, 635/667 nm fluorescence (AID 1095); conditions: 635 nm fluorescence, higher = more signal;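 further: score merges 667 nm feature fluorescence with signal to noise over triplicate slides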
[19] = biological target: Neurogenic locus notch homolog protein 3 (Homo sapiens) (UniProt Q9UM47); assay: NOTCH3 binders on small-molecule microarray, primary screen, biochemical, 635/667 nm fluorescence (AID 1096); conditions: NOTCH3 binding, 635 nm fluorescence, higher = more signal
Neurogenic locus notch homolog protein 3 (Homo sapiens), sequence (Q9UM47 whole entry, looked up): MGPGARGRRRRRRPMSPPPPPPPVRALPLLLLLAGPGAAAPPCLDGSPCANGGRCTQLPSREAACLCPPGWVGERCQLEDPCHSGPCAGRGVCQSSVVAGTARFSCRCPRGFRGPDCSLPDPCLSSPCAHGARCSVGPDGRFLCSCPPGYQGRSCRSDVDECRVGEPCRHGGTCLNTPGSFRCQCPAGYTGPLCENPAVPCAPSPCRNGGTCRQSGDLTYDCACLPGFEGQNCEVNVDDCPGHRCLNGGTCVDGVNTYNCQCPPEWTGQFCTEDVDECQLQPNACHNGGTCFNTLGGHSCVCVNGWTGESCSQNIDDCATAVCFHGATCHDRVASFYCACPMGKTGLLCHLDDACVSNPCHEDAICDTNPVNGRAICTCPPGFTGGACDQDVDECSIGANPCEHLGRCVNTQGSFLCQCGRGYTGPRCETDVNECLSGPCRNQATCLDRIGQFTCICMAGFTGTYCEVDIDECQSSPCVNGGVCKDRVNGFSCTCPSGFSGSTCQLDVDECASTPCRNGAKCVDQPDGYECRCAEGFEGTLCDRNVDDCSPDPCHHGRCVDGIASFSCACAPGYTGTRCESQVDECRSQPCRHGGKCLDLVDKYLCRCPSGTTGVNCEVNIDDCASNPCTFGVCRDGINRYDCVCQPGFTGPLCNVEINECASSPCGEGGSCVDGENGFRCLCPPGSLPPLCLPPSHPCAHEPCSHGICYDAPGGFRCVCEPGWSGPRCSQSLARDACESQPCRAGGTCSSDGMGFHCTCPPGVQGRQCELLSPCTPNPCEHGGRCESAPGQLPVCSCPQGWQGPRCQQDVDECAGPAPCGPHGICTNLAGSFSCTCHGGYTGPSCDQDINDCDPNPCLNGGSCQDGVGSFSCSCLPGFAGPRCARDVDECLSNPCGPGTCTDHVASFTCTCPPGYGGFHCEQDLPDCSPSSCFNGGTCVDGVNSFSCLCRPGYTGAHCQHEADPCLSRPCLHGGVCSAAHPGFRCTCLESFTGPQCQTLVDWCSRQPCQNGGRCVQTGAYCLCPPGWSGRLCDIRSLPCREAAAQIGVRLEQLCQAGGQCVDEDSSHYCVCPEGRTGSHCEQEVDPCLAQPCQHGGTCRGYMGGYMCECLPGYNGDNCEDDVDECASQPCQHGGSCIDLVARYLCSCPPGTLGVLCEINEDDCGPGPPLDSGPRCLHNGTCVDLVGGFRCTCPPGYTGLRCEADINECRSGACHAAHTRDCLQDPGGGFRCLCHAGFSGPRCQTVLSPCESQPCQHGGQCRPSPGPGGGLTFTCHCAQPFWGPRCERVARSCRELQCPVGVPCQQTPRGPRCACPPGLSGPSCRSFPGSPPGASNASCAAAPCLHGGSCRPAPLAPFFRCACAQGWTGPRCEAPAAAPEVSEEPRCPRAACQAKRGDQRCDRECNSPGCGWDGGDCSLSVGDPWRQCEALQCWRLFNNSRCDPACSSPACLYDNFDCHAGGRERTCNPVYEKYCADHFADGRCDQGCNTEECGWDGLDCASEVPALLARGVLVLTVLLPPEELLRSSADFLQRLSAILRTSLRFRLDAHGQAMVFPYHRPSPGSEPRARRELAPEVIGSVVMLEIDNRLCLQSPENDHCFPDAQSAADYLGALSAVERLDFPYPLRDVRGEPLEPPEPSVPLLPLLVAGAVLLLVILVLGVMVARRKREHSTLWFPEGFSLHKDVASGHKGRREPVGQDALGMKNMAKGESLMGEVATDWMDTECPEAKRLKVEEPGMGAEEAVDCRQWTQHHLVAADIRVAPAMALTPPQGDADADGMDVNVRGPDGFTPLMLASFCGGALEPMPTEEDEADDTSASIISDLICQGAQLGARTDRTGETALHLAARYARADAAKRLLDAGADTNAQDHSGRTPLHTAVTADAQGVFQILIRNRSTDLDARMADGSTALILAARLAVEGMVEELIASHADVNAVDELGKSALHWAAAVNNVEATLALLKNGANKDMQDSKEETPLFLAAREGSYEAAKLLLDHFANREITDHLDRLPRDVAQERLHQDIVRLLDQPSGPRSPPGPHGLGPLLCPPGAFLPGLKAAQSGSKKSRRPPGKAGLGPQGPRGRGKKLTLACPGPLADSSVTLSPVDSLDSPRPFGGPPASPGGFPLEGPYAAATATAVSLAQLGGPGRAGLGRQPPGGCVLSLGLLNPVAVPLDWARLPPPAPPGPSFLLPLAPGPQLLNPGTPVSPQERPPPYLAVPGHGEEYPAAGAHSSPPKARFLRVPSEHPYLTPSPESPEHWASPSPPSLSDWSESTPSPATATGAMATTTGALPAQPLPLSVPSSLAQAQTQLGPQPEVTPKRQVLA

[20] = small-molecule microarray binders of probe aEGFR, primary screen, biochemical, biotinylated probe, 635/667 nm fluorescence (AID 1097); conditions: higher = more signal;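 further: probe is a biotinylated anti-EGFR antibody binding compounds printed on slides; score combines fluorescence near 667 nm and signal to noise of each spot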

Compound	composite z-score [1]	composite z-score [2]	composite z-score [3]	composite z-score [4]	composite z-score [5]	composite z-score [6]	composite z-score [7]	z-score [8]	composite z-score [9]	composite z-score [10]	composite z-score [11]	z-score [12]	z-score [13]	z-score [14]	composite z-score [15]	z-score [16]	composite z-score [17]	composite z-score [18]	composite z-score [19]	composite z-score [20]
C=CC[C@@]1(C(=O)NCCN2CCOCC2)N=C(c2ccc(OCCCO)cc2)O[C@@H]1c1ccccc1N=[N+]=[N-]	1.4	-0.355	-0.119	0.686	0.322	1.37	1.03	2.98 (inactive)	0.803	-0.0645	0.513	0.658 (inactive)	-0.211 (inactive)	0.408 (inactive)	2.03	-0.0403 (inactive)	0.293	0.26	-0.483	0.38
COc1ccc(C#Cc2ccc3c(c2)[C@]2(C(=O)N3)[C@H](C(=O)Nc3nc4ccccc4s3)[C@H]3C(=O)O[C@H](c4ccccc4)[C@H](c4ccccc4)N3[C@@H]2c2ccc(O)cc2)cc1	-0.433	0.923	0.0956	1.13	1.29	1.38	1.34	1.46 (inactive)	1.36	-0.511	1.55	2.2 (inactive)	0.98 (inactive)	0.172 (inactive)	3.26	0.943 (inactive)	-0.0353	1.82	1.02	0.398
CCOC(=O)C[C@H]1[C@H](OC(=O)c2ccc(C(=O)c3ccccc3)cc2)[C@@H](NC(=O)c2ccc3ccccc3n2)c2cc(OCCCO)ccc2N1C(=O)c1ccccc1	-0.384	0.264	0.0498	1.03	0.454	0.45	0.975	0.823 (inactive)	0.493	-0.243	1.23	-0.658 (inactive)	0.103 (inactive)	-0.291 (inactive)	1.94	-1.16 (inactive)	-0.025	0.552	0.99	0.0864
Cc1ccc([C@@H]2C[C@@H](Sc3ccccc3)[C@H](C(=O)O)CN2S(=O)(=O)c2ccc(C)cc2)cc1	-0.0057	0.414	0.0512	0.983	1.59	1.57	1.35	-3.65 (inactive)	0.936	0.0373	1.54	-0.337 (inactive)	0.565 (inactive)	-0.787 (inactive)	3.53	-0.773 (inactive)	0.141	0.339	1.08	0.0082
CO[C@H]1O[C@H](CO)[C@@H](OC(=O)Nc2ccccc2)[C@H](OC(=O)Nc2ccccc2)[C@@H]1OC(=O)Nc1ccccc1	-0.29	0.692	0.205	0.784	1.3	1.45	1.37	1.89 (inactive)	1.05	-0.546	1.53	1.24 (inactive)	0.975 (inactive)	3.37 (inactive)	3.66	-0.0493 (inactive)	0.232	1.38	1.06	0.138
COCCCNC(=O)[C@@]1(C)c2ccccc2C(=O)N(C(C)C)[C@H]1c1ccc(CO)cc1	-0.427	0.512	-0.0996	-0.0442	0.552	0.302	1.48	0.214 (inactive)	0.114	0.0201	1.53	0.564 (inactive)	-0.162 (inactive)	0.642 (inactive)	1.6	-0.636 (inactive)	-0.136	0.571	0.473	0.0004
CNS(=O)(=O)c1ccc(C)cc1	-0.366	0.182	-0.14	0.248	0.192	-0.0687	0.314	-0.443 (inactive)	0.209	-0.0346	1.14	-2.29 (inactive)	-2.38 (inactive)	-0.719 (inactive)	0.283	2.55 (inactive)	-0.165	1.19	0.629	-0.101
CC(C)C[C@@H]1NC(=O)[C@@H]2C[C@H](C(=O)NCc3ccc(F)cc3)[C@H](c3cccc(OCCO)c3)N2C1=O	0.0163	0.297	-0.0861	0.362	-0.575	-0.0212	1.32	-0.148 (inactive)	-0.405	-0.236	1.38	-1.84 (inactive)	-0.161 (inactive)	-0.425 (inactive)	2.14	1.64 (inactive)	-0.0674	0.572	0.552	-0.147
[N-]=[N+]=Nc1ccccc1[C@@H]1OC(c2ccc(OCCCO)cc2)=N[C@]1(Cc1ccccc1)C(=O)N1CCOCC1	0.324	0.0788	0.14	0.781	1.55	1.26	1.2	-1.5 (inactive)	0.802	0.0053	1.56	0.785 (inactive)	-1.26 (inactive)	1.85 (inactive)	3.22	0.301 (inactive)	0.225	0.328	1.1	0.276
C=CCC(OC(C)=O)[C@@H]1[C@@H](N(Cc2ccc(-c3ccccc3)cc2)C(=O)c2cccc3ccccc23)c2cc(OCCCO)ccc2N1C(=O)c1ccc(-c2ccccc2)cc1 (stereo not given in full)	0.103	0.177	0.0521	0.19	0.0198	-0.0375	-0.159	-1.45 (inactive)	0.461	-0.0006	0.245	0.21 (inactive)	-0.234 (inactive)	-0.438 (inactive)	0.796	1.17 (inactive)	0.0159	0.0623	-0.0827	0.0009
C=CCNC(=O)[C@@H]1[C@H]2C(=O)O[C@H](c3ccccc3)[C@H](c3ccccc3)N2[C@H](c2ccccc2OCCO)[C@@]12C(=O)N(C(=O)OCCOC)c1ccccc12	0.599	0.603	-0.107	0.73	1.32	0.848	1.29	-0.0386 (inactive)	0.562	0.621	1.54	2.86 (inactive)	2.29 (inactive)	7.26 (inactive)	2.64	-0.442 (inactive)	0.0615	1.71	0.884	-0.0381
O=C1C[C@@](C(=O)NCCN2CCOCC2)(c2ccc([N+](=O)[O-])cc2)[C@@H](c2ccc(CO)cc2)N1CC12CC3CC(CC(C3)C1)C2	-0.243	0.667	-0.0692	0.573	1.51	1.58	1.39	-2.76 (inactive)	0.669	0.155	1.53	-1.41 (inactive)	-17.2 (active)	-1.37 (inactive)	3.31	-2.26 (inactive)	0.0211	1.4	1.09	0.0778
COC(=O)[C@@]1(Cc2ccc(F)cc2)[C@H]2c3cc(C(=O)N(C)C)n(Cc4ccccc4)c3C[C@H]2CN1C(=O)c1ccccc1	-0.0364	-0.267	0.0103	0.314	1.58	1.32	0.337	0.403 (inactive)	1.35	2.22	0.964	0.428 (inactive)	1.49 (inactive)	3.85 (inactive)	1.73	-0.466 (inactive)	0.318	-0.004	1.14	0.0709
COC(=O)[C@@]1(Cc2ccccc2)[C@H]2c3cc(C(=O)N4CCCC4)n(Cc4ccc(S(C)(=O)=O)cc4)c3C[C@H]2CN1C(=O)c1ccccc1	1	0.0844	0.371	-0.0015	1.68	1.66	1.31	1.45 (inactive)	1.23	0.939	0.375	0.527 (inactive)	0.955 (inactive)	0.671 (inactive)	3.56	-0.47 (inactive)	0.0495	0.0689	1.01	0.348
O=C(c1ccccc1)N1Cc2ccccc2C[C@@]2(COC(c3ccc(OCCCO)cc3)=N2)C1=O	-0.0932	0.711	0.0292	0.591	1.03	0.0612	1.25	-0.187 (inactive)	0.146	-0.0296	1.55	-1.1 (inactive)	-11.1 (active)	3.57 (inactive)	3.39	0.0571 (inactive)	0.0478	0.779	1.04	-0.0439
O=C(NC1CC1)[C@@H]1c2ccccc2C(=O)N(Cc2ccccc2Cl)[C@H]1c1ccc(CO)cc1	-0.255	0.256	-0.104	0.486	0.532	0.93	1.32	-2.22 (inactive)	0.882	-0.15	1.54	-2.17 (inactive)	-2.52 (inactive)	-1.66 (inactive)	2.77	4.01 (inactive)	0.161	1.02	1.11	0.0103
CCOC(=O)C[C@H]1[C@H](OC(=O)c2ccccc2-c2ccccc2)[C@@H](NC(=O)CC(C)C)c2cc(OCCCO)ccc2N1C(=O)Cc1ccc(OC)cc1	-0.259	0.43	-0.104	0.225	0.135	0.173	-0.155	0.506 (inactive)	0.327	-0.199	0.395	-0.454 (inactive)	0.109 (inactive)	0.146 (inactive)	0.472	-0.853 (inactive)	-0.103	0.356	-0.23	-0.111
CN1C(=O)C2C=CC(C(O)c3ccc([N+](=O)[O-])cc3)N(N3CCCCC3)C2C1=O (stereo not given)	1.11	-0.306	0.132	0.695	1.6	1.3	0.961	0.198 (inactive)	1.36	-0.365	0.957	0.462 (inactive)	0.647 (inactive)	0.19 (inactive)	2.69	-1.74 (inactive)	0.347	-0.245	1.07	0.161
CC(C)c1ccc(NN2C(C(O)c3ccc(B(O)O)cc3)C=CC3C(=O)N(c4ccccc4)C(=O)C32)cc1 (stereo not given)	0.842	0.0275	0.185	1.13	1.63	1.19	1.15	0.87 (inactive)	1.67	0.0722	0.815	0.0686 (inactive)	-4.4 (inactive)	0.617 (inactive)	2.99	-0.41 (inactive)	0.413	-0.266	1.11	-0.0179
C=C(CCCC)/C(=C/C[C@H](OC(C)=O)c1ccccc1OCCO)c1cc(C(=O)OC)ccc1OC	-0.198	-0.268	-0.134	0.339	-0.264	-0.35	0.48	-0.214 (inactive)	-0.201	-0.134	-0.0836	0.556 (inactive)	-0.886 (inactive)	-0.24 (inactive)	0.405	1.18 (inactive)	-0.171	-0.035	0.212	-0.126
